From PMC4552634, “A New Set of Chemical Starting Points with Plasmodium falciparum Transmission-Blocking Potential for Antimalarial Drug Discovery” (PLoS ONE, 2015)
Out of some 13,000 compounds screened, about 3,200 (25%) showed an effect of 50% or more. Some of the results follow.

system: P. falciparum stage V gametocytes; set-up: BacTiter-Glo ATP luminescence viability of purified stage V gametocytes in 384-well plates, per cent inhibition versus DMSO; details: 48 h, 5 µM; inhibitor

Compound	% Inhibition
Cc1ccc(C)c(NC(=O)NC2CCN(c3ccnc(Nc4ccc(F)cc4)n3)C2)c1 (stereo not drawn) [TCMDC-133601]	-9.129%
Cc1noc(-c2ccccc2)c1NC(=O)NC1CCN(CCCCCNC(=O)/C=C/c2ccc(Cl)c(Cl)c2)CC1 [TCMDC-135890]	-22.75%
COc1ccc(-c2cccc(NC(=O)c3ccc(Cl)cc3)c2)cc1CNC(C)C [TCMDC-132603]	87.48%
CC(C)c1ccc(O)cc1Nc1ccnc2ccc(C(F)(F)F)cc12 [TCMDC-138278]	-32.37%
O=C(c1cccs1)N(Cc1cccc(-c2ccc(CNCCc3ccccc3)cc2)c1)C1CCN(Cc2ccccc2)CC1 [TCMDC-140566]	66.5%
O=C(Nc1cccc(-c2cc(-c3c(Cl)cccc3Cl)no2)c1)c1cncc(-c2cccs2)c1 [TCMDC-136736]	-10.57%
COc1cccc(CCN(Cc2ccccc2-c2ccc(CNC3CC(C)(C)NC(C)(C)C3)cc2)C(=O)NC2CCCCC2)c1 [TCMDC-141577]	108.7%
Cc1cccc2[nH]c(-c3ccc(-c4ccc(CN5CCCC(N)C5)cc4)cc3)nc12 (centres unmarked) [TCMDC-133863]	93.4%
CCC(=Cc1cccc([N+](=O)[O-])c1)C(=O)NCC1CCN(c2nc(N)c3cc(OC)c(OC)cc3n2)CC1.Cl [TCMDC-138165]	19.29%
COc1cc(F)c2ncc(Cl)c(CCN3CCC(NCc4cc5c(cn4)OCCO5)CC3)c2c1 [TCMDC-134284]	7.425%
COc1ccc(CNC2Cc3ccccc3C2)cc1-c1ccc(S(=O)(=O)NCc2cccnc2)s1 [TCMDC-132260]	33.12%
Cc1ccc(Cl)cc1N1CCN(CCCNC(=O)C2CCN(c3nc4ccccc4[nH]3)CC2)CC1 [TCMDC-124405]	57.08%
Cc1cnccc1/C=C/c1cccc(OCCN2CCc3ccc(S(C)(=O)=O)cc3CC2)c1 [TCMDC-135875]	13.2%
NCCCNc1ccnc2cc(Cl)ccc12 [TCMDC-123921]	17.37%
Clc1ccc2c(N3CCN(CCN4CCN(c5ccnc6cc(Cl)ccc56)CC4)CC3)ccnc2c1 [TCMDC-125557]	-4.056%
Clc1cccc(CNc2nc(NCCc3cnc[nH]3)nc(NC3CCCCC3)n2)c1 [TCMDC-139735]	0.07512%
Cc1cccc2nc(-c3ccc(-c4ccc(CNCc5cnn(-c6ccccc6)n5)cc4)s3)[nH]c12.O=C(O)C(F)(F)F [TCMDC-132967]	11.48%
Cc1nc2ccccc2c(=O)n1NCc1ccc(Cl)c(Cl)c1 [TCMDC-131405]	15.32%
N#Cc1ccc(NC(=Nc2ccccc2Br)N(C2CCCCC2)C2CCCCC2)c(O)c1 [TCMDC-140131]	-34.98%
CCS(=O)(=O)N1CCN(c2nc(-c3ccccc3)nc(COC)c2Cc2ccccc2F)CC1 [TCMDC-124784]	-1.025%
CCOc1cc(C(=O)NCCCN2CCCCC2C)ccc1-c1nc2ccc(Cl)cc2[nH]1 (centres unmarked) [TCMDC-140915]	4.733%
O=C(Nc1ccon1)c1cc(-c2cccnc2)nc2ccc(Cl)cc12 [TCMDC-124360]	-4.584%
CCCCC(O)c1cc(O)c2c(c1)OC(C)(C)CC2C1=CCN(Cc2ccc3ccccc3c2)CC1 (centres unmarked) [TCMDC-131420]	-23.67%
COc1ccc(CCN2CCC(NCc3cccc(N(C)C)c3)CC2)cc1 [TCMDC-124991]	-14.2%
CC1CCCN(S(=O)(=O)c2ccc(NC(=O)c3cc(-c4ccccc4O)n[nH]3)cc2)C1 (centres unmarked) [TCMDC-125194]	-32.46%

Compound	% Inhibition
CC1(C)C=C(c2ccncc2)c2cc(Cl)ccc2O1 [TCMDC-131771]	-9.955%
O=C(Cc1n[nH]c(=O)c2ccccc12)Nc1cccc(C(=O)Nc2cccc(C(F)(F)F)c2)c1 [TCMDC-125260]	48.65%
COc1ccc(-c2nc3nc4ccccc4cc3[nH]2)c(OCC(O)CNC(C)C)c1 (centres unmarked) [TCMDC-137443]	26.08%
CC1(C)N=C(N)N=C(N)N1OCCNCc1ccc(Cl)cc1 [TCMDC-131628]	11.83%
O=C(/C=C/c1ccc(Cl)c(Cl)c1)NCCCCCN1CCCN(C(=O)Nc2ccc(Cl)c(C(F)(F)F)c2)CC1 [TCMDC-135762]	-47.47%
O=C(Cc1cccc2ccccc12)NC1CCN(c2ccnc3cc(Cl)ccc23)C1 (centres unmarked) [TCMDC-133666]	-21.93%
CCc1c(C(=O)NC2CCC(N3CCC(c4ccccc4OC)CC3)CC2)[nH]c2ccc(Br)cc12 (stereo not drawn) [TCMDC-133499]	-52.27%
CCN(CCN(C)C)Cc1ccc(-c2ccc(NS(=O)(=O)c3cccc(Cl)c3)cc2)cc1 [TCMDC-136601]	2.097%
Cc1cc(N2CCN(C(=O)OC(C)(C)C)CC2)ccc1N [TCMDC-125886]	-87.61%
CC(C)(C)NCc1cc(Nc2ccnc3cc(Cl)ccc23)ccc1F [TCMDC-135909]	-17.74%
COc1cc(Nc2ncnc3cc(OC)c(OC)cc23)cc([N+](=O)[O-])c1 [TCMDC-138138]	82.08%
CN1CCN(c2nc(NCCc3ccc(O)cc3)nc(NCc3ccccc3-c3ccc(C(F)(F)F)cc3)n2)CC1 [TCMDC-138322]	-8.259%
CC(=O)Nc1ccc2[nH]cc(C3CCN(CC4CCN(C(=O)/C=C/c5ccc(Cl)c(Cl)c5)CC4)CC3)c2n1 [TCMDC-140112]	-22.97%
CS(=O)(=O)CCNCc1cccc(-c2ccc3c(Nc4cc(O)c(Cl)cc4F)ccnc3c2)c1 [TCMDC-138435]	-21.48%
Fc1cccc(COc2ccc(Nc3ncnc4cc(/C=C/[C@@H]5CCCN5)sc34)cc2Cl)c1 [TCMDC-134401]	10.77%
O=C(NC1CCCCN(Cc2ccccc2O)C1)c1cc(F)cc(F)c1 (centres unmarked) [TCMDC-141742]	24.3%
COc1ccc2c(c1)CC1CN(CCCCNC(=O)c3ccc(NC(=O)c4cc(Cl)cc(Cl)c4)cc3)CCN1C2 (centres unmarked) [TCMDC-138223]	-15.2%
O=C(NCCCCN1CCC(c2ccc(C(F)(F)F)cc2C(F)(F)F)CC1)c1ccc(NC(=O)c2ccc(Cl)cc2)cc1 [TCMDC-138343]	-51.81%
O=C(Nc1cccc(CN2CCCN(Cc3ccsc3)CC2)c1)c1cc2ccccc2s1 [TCMDC-134612]	-54.77%
COc1ccccc1NC(=O)Nc1ccc(-c2ccc(-c3nc4ccc(C(F)(F)F)cc4[nH]3)cc2)cc1 [TCMDC-133202]	-7.674%
CCOc1c(CNCCCNc2cc(=O)c3ccccc3[nH]2)cc(I)cc1C(C)(C)C [TCMDC-140132]	-43.73%
O=C(COc1ccc(Cl)c(Cl)c1)NCCCCCN1CCCN(C(=O)Nc2cc(Cl)cc(Cl)c2)CC1 [TCMDC-136293]	78.53%
COc1ccc(CCNCCCCCCNCCCc2ccc(Cl)cc2)cc1OC [TCMDC-131280]	105.1%
O=C(Nc1ccc(OC2CCN(Cc3ccc(F)cc3)C2)c(Cl)c1)c1ccco1 (centres unmarked) [TCMDC-133761]	61.05%
Cc1cccc(CNc2nc(C)cc(NCCC(=O)Nc3ccccc3)n2)c1 [TCMDC-134885]	25.97%

Compound	% Inhibition
CN(C)Cc1cccc(CNC(=O)c2sccc2OCc2ccc(Cl)cc2)c1 [TCMDC-133072]	41.43%
COc1ccc(Nc2ncc3c(-c4cccc(NC(=O)Cc5ccc(O)cc5)c4)c[nH]c3n2)cc1OC [TCMDC-135248]	-43.02%
CC(=O)Nc1cc(C(=O)Nc2cccc(-c3cccc(-c4nc5c(C)cccc5[nH]4)c3)c2)ccc1C [TCMDC-137040]	72.59%
COc1ccc2nccc([C@@H](O)CN3CCC(NCc4cc5c(Cl)cc(Cl)cc5[nH]4)CC3)c2c1 [TCMDC-140649]	102.2%
COc1ccc(NC(=O)[C@H](CC(C)C)Nc2cc(C)nc(NCCc3cccs3)n2)cc1 [TCMDC-134875]	-27.08%
CC1(C)CCNc2cc(NC(=O)c3ccc(-c4ncccc4C(F)(F)F)cc3)ccc21 [TCMDC-133353]	8.36%
O=C(/C=C/c1ccc(Cl)c(Cl)c1)N1CCC(CN2CCC(c3c[nH]c4ccccc34)C(O)C2)CC1 (stereo not drawn) [TCMDC-139825]	-12.75%
CCc1ccc(NC(=O)C=NNC(=N)N)cc1 [TCMDC-137521]	-23.47%
Oc1ccccc1CCNC1CCc2ccccc2C1 (stereo not drawn) [TCMDC-137890]	12.83%
Cc1cc(=O)c(-c2ccc(S(=O)(=O)c3ccc(Cl)cc3)cc2)c(C)[nH]1 [TCMDC-137417]	53.38%
COc1ccccc1CNc1ccnc(N2CC(Oc3ccc(F)cc3)C2)n1 [TCMDC-135118]	57.67%
CS(=O)(=O)CCNCc1nc(-c2ccc3ncnc(Nc4ccc(OCc5ccccc5)c(Cl)c4)c3c2)cs1 [TCMDC-138497]	-10.86%
CN(C(=O)C(C)(C)Oc1ccc(Cl)cc1)C1CCN(CCCCCNC(=O)/C=C/c2ccc(Cl)c(Cl)c2)CC1 [TCMDC-139990]	51.05%
Cn1c(Cc2ccccc2)nnc1Sc1ccc(C#N)c([N+](=O)[O-])c1 [TCMDC-135608]	73.99%
O=C(/C=C/c1ccc(Cl)cc1)NCCCCCN1CCCN(C(=O)Nc2cccc(Cl)c2)CC1 [TCMDC-136102]	-54.14%
Cc1nc2ccc3ccc(CN(C)c4ccc(C(=O)N[C@@H](CCC(=O)O)C(=O)O)cc4)cc3c2c(=O)[nH]1 [TCMDC-138089]	24.11%
CN1CCN(Cc2cccc(-c3ccc4c(Nc5ccc(Oc6ccccc6)cc5)ccnc4c3)c2)CC1 [TCMDC-138476]	95.08%
N[C@@H](COc1cccc2c(-c3ccncc3)c(-c3cccc(NC(=O)Nc4ccccc4)c3)nn12)c1ccccc1 [TCMDC-135512]	8.625%
Cc1[nH]c(C)c(-c2csc3ccccc23)c(=O)c1Cl [TCMDC-136017]	42.39%
CC(CN1CCN(C)CC1)C(=O)Nc1cccc(-c2cccc(-c3nc4ccccc4[nH]3)c2)c1 (centres unmarked) [TCMDC-137141]	72.32%
CCNCc1cccc(-c2ccc3ccnc(N)c3c2)c1 [TCMDC-136869]	65.98%
CN(C)CCNCc1nc(-c2ccc3c(Nc4ccc(Cl)cc4F)ccnc3c2)cs1 [TCMDC-138455]	16.78%
CCn1cc(C=C2Oc3c(ccc(O)c3CN3CCCCC3)C2=O)c2ccccc21 [TCMDC-124888]	37.53%
O=C(Nc1cccc(-c2cccc(-c3nc4ccc(F)cc4[nH]3)c2)c1)Nc1ccc2c(c1)OCO2 [TCMDC-133165]	6.84%
